“And” between values parts separate entries of the source, which are not always exact repeats. Equal values may be shown once. The campaign covered roughly 5,500 compounds. About 2,000 (36%) were called active. About 18% were inconclusive and are not listed. The list shows a part of the results. Unmarked numbers belong to inactive results. Cut-off read from the data, not from the text of the source: active = normalized growth mostly below about 0.91 (no sharp cut-off); inconclusive = no clear call, values can overlap the other calls; inactive = mostly above about 0.92.
Experiment: chemical genetic growth profiling, strain panel (AID 1159580);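 note: tested at 20 µM; growth read once vehicle control cultures reached saturation at 30 °C; 1 = growth at the plate median or of vehicle wells; lower values mean less growth of the strain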
Details: S. cerevisiae deletion strains, growth OD

Question: What does the source list for `CC1=CC2C(C(C)C)CCC(C)(O)C2CC1` (configuration not stated)?
Answer: normalized growth (locus YAL013W, strain DEP1, stronger effect = lower value): 1; normalized growth (locus YAL021C, strain ccr4, stronger effect = lower value): 0.981; normalized growth (locus YAL026C, strain drs2, stronger effect = lower value): 1.01; normalized growth (locus YAL030W, strain snc1, stronger effect = lower value): 0.989; normalized growth (locus YBL061C, strain skt5, stronger effect = lower value): 0.991; normalized growth (locus YBR009C, strain hhf1, stronger effect = lower value): 0.97; normalized growth (locus YBR021W, strain FUR4, stronger effect = lower value): 0.999; normalized growth (locus YBR023C, strain chs3, stronger effect = lower value): 0.945; normalized growth (locus YBR171W, strain sec66, stronger effect = lower value): 0.974; normalized growth (locus YBR229C, strain ROT2, stronger effect = lower value): 0.949; normalized growth (locus YBR231C, strain swc5, stronger effect = lower value): 1.02; normalized growth (locus YBR279W, strain paf1, stronger effect = lower value): 0.988; normalized growth (locus YCL011C, strain gbp2, stronger effect = lower value): 0.998; normalized growth (locus YCL016C, strain dcc1, stronger effect = lower value): 0.972; normalized growth (locus YCL029C, strain bik1, stronger effect = lower value): 0.953; normalized growth (locus YCL061C, strain MRC1, stronger effect = lower value): 1.01; normalized growth (locus YCL069W, strain vba3, stronger effect = lower value): 0.981; normalized growth (locus YCR088W, strain abp1, stronger effect = lower value): 0.996; normalized growth (locus YDL005C, strain med2, stronger effect = lower value): 0.998; normalized growth (locus YDL035C, strain GPR1, stronger effect = lower value): 0.963; normalized growth (locus YDL040C, strain nat1, stronger effect = lower value): 0.987; normalized growth (locus YDL074C, strain BRE1, stronger effect = lower value): 0.97; normalized growth (locus YDL101C, strain DUN1, stronger effect = lower value): 0.977; normalized growth (locus YDL134C, strain PPH21, stronger effect = lower value): 1.01; normalized growth (locus YDL185W, strain tfp1, stronger effect = lower value): 0.972; normalized growth (locus YDL192W, strain arf1, stronger effect = lower value): 0.934; normalized growth (locus YDR001C, strain nth1, stronger effect = lower value): 0.992; normalized growth (locus YDR069C, strain doa4, stronger effect = lower value): 1.01; normalized growth (locus YDR101C, strain arx1, stronger effect = lower value): 0.969; normalized growth (locus YDR137W, strain rgp1, stronger effect = lower value): 0.771 (active); normalized growth (locus YDR159W, strain sac3, stronger effect = lower value): 0.915; normalized growth (locus YDR162C, strain NBP2, stronger effect = lower value): 0.956; normalized growth (locus YDR195W, strain ref2): 1.03; normalized growth (locus YDR297W, strain sur2, stronger effect = lower value): 0.979; normalized growth (locus YDR318W, strain mcm21, stronger effect = lower value): 0.959; normalized growth (locus YDR334W, strain swr1, stronger effect = lower value): 1.03; normalized growth (locus YDR335W, strain msn5, stronger effect = lower value): 0.977; normalized growth (locus YDR388W, stronger effect = lower value): 0.985; normalized growth (locus YDR392W, strain spt3, stronger effect = lower value): 0.59 (active); normalized growth (locus YDR502C, strain sam2, stronger effect = lower value): 1.02; normalized growth (locus YEL003W, strain gim4, stronger effect = lower value): 1; normalized growth (locus YEL037C, strain rad23, stronger effect = lower value): 0.997; normalized growth (locus YEL061C, strain CIN8 (second series), stronger effect = lower value): 1; normalized growth (locus YEL061C, strain CIN8, stronger effect = lower value): 0.974; normalized growth (locus YER015W, strain faa2, stronger effect = lower value): 0.991; normalized growth (locus YER016W, strain bim1, stronger effect = lower value): 0.998; normalized growth (locus YER110C, stronger effect = lower value): 0.966; normalized growth (locus YER111C, strain swi4, stronger effect = lower value): 0.995; normalized growth (locus YER155C, strain BEM2 (second series), stronger effect = lower value): 0.875; normalized growth (locus YER155C, strain BEM2, stronger effect = lower value): 0.992; normalized growth (locus YER167W, strain BCK2, stronger effect = lower value): 0.977; normalized growth (locus YFR010W, strain ubp6, stronger effect = lower value): 1.1; normalized growth (locus YGL078C, strain dbp3, stronger effect = lower value): 1.02; normalized growth (locus YGL086W, strain mad1, stronger effect = lower value): 0.978; normalized growth (locus YGL167C, strain pmr1, stronger effect = lower value): 0.98; normalized growth (locus YGL173C, strain kem1, stronger effect = lower value): 0.994; normalized growth (locus YGL227W, strain vid30, stronger effect = lower value): 0.991; normalized growth (locus YGL240W, strain doc1, stronger effect = lower value): 0.959; normalized growth (locus YGL248W, strain PDE1, stronger effect = lower value): 1.02; normalized growth (locus YGL253W, strain hxk2, stronger effect = lower value): 0.998; normalized growth (locus YGR078C, strain PAC10, stronger effect = lower value): 0.981; normalized growth (locus YGR135W, strain pre9, stronger effect = lower value): 1.08; normalized growth (locus YGR229C, strain SMI1, stronger effect = lower value): 0.969; normalized growth (locus YGR252W, strain gcn5, stronger effect = lower value): 1.06; normalized growth (locus YHR013C, strain ard1, stronger effect = lower value): 1.08; normalized growth (locus YHR027C, strain rpn1, stronger effect = lower value): 1.01; normalized growth (locus YHR030C, strain SLT2, stronger effect = lower value): 1 and 0.93; normalized growth (locus YHR079C, strain IRE1 (second series), stronger effect = lower value): 0.987; normalized growth (locus YHR079C, strain IRE1, stronger effect = lower value): 0.918; normalized growth (locus YHR094C, strain hxt1, stronger effect = lower value): 0.983; normalized growth (locus YHR129C, strain ARP1, stronger effect = lower value): 0.993; normalized growth (locus YHR142W, strain chs7, stronger effect = lower value): 0.916; normalized growth (locus YHR200W, strain rpn10, stronger effect = lower value): 1; normalized growth (locus YIL066C, strain RNR3, stronger effect = lower value): 0.968; normalized growth (locus YIL073C, strain SPO22, stronger effect = lower value): 1.04; normalized growth (locus YIL125W, strain kgd1, stronger effect = lower value): 0.961; normalized growth (locus YIR030C, strain dcg1, stronger effect = lower value): 0.981; normalized growth (locus YJL092W, strain hpr5, stronger effect = lower value): 0.996; normalized growth (locus YJL095W, strain BCK1 (second series), stronger effect = lower value): 0.995; normalized growth (locus YJL095W, strain BCK1, stronger effect = lower value): 1.05 and 0.947; normalized growth (locus YJL115W, strain asf1, stronger effect = lower value): 1; normalized growth (locus YJL129C, strain trk1, stronger effect = lower value): 1.01; normalized growth (locus YJL134W, strain LCB3, stronger effect = lower value): 0.979; normalized growth (locus YJL154C, strain vps35, stronger effect = lower value): 0.998; normalized growth (locus YJL164C, strain tpk1, stronger effect = lower value): 0.942; normalized growth (locus YJL166W, strain qcr8, stronger effect = lower value): 0.979; normalized growth (locus YJL168C, strain set2, stronger effect = lower value): 0.992

Reference: PubChem BioAssay AID1159580 (chemical genetic matrix, 2015)
